Measured values from PubChem BioAssay (EPA / NIEHS).
Values joined by “and” are separate entries in the source; they are usually repeats but may differ in a detail not shown here. Identical values can stand only once. Some compounds were tested as several samples or in several runs, with calls that do not always agree. Active and inactive are the calls of the source. Rule for the calls: active = hit-call score of the fitted dose curve at least 0.9, where 1 is the maximum; inactive = score below 0.9.

Read-out: Pselectin, SELP (gene 6403)
Assay: BSK_4H_Pselectin: BioMAP Diversity Plus: 4H Assay for Pselectin Biomarker Activity (AID 2283026)
Details: primary human endothelial cells (HUVEC); actives raise or lower the signal
Protocol: BSK_4H is a cell-based, multiplexed-readout assay that uses umbilical vein endothelium, a human vascular primary cell, with measurements taken at 24 hours after chemical dosing in a 96-well plate.BSK_4H_Pselectin is an assay component measured in the BSK_4H assay. It measures P-Selectin antibody related to regulation of gene expression using ELISA technology.Data from the assay component BSK_4H_Pselectin was analyzed into 1 assay endpoint. This assay endpoint, BSK_4H_Pselectin, was analyzed with bidirectional fitting relative to DMSO as the negative control and baseline of activity. Using a type of binding reporter, gain or loss-of-signal activity can be used to understand changes in the signaling as they relate to the gene SELP. Furthermore, this assay endpoint can be referred to as a primary readout, because this assay has produced multiple assay endpoints where this one serves a signaling function. To generalize the intended target to other relatable targets, this assay endpoint is annotated to the cell adhesion molecules intended target family, where the subfamily is selectins.
The levels of cell surface (or secreted, indicated by the prefix "s") biomarker endpoints were measured by ELISA. Overt cytotoxicity to cells in confluent adherent cultures (all systems other than the BT system) was assessed by measuring total protein levels using sulforhodamine B (SRB) staining in parallel cultures at the time of biomarker measurements, indicated as SRB endpoints. For proliferation assays for adherent cell types, individual cell types are cultured at sub-confluence and relative cell numbers quantified by SRB staining at time points optimized for each system (48 h: 3C and CASM3C systems; 72 h: BT and HDF3CGF systems; 96 h: SAg system). SRB was performed by staining cells with 0.1% SRB after fixation with 10% TCA and reading wells at 560 nm.Viability and proliferation of PBMC (T cells) was quantified by Alamar Blue reduction for the SAg and BT systems. For PBMC viability (referred to as PBMC Cytotoxicity within the assay endpoint names), cells were plated (75,000/well in a 96-well plate) and then chemical samples added for 1 h before addition of activators, SEB and TSST-1 (20 ng/mL final concentration each). Cells were incubated for 90 h. Then, Alamar Blue (20 uL/well) (Invitrogen, Cat DAL1100) was added for 6 h, and the plates were read with a fluorescence microplate reader at 546/580 nm (excitation/emission). For PBMC proliferation, cells were plated and activated as above but incubated for only 16 h prior to addition of Alamar Blue. Plates were read after 6 h.

Compound	AC50	outcome
CCOC(C=C(C)CCC=C(C)C)OCC	30.2 µM (active)	–
OCCCCC(F)(F)C(F)(F)C(F)(F)C(F)(F)F	–	inactive
C=C(C)C(=O)OCC(F)(F)C(F)(F)C(F)(F)C(F)F	–	inactive
FC(F)(F)C(F)(F)C(F)(F)CC1CO1 (stereo not given)	–	inactive
O=S(=O)(Cl)C(F)(F)C(F)(F)C(F)(F)C(F)(F)C(F)(F)C(F)(F)C(F)(F)C(F)(F)F	–	inactive
NC(=O)C(F)(F)C(F)(F)C(F)(F)C(F)F	–	inactive
Cc1cc(O)c(C(C)(C)C)cc1C(C)(C)C	5.32 µM (active)	–
OCC(F)(F)C(F)(F)C(F)(F)C(F)(F)C(F)(F)C(F)(F)CO	–	inactive
Cc1cnccn1	–	inactive
O=C(O)C(F)(F)C(F)(F)C(F)(F)OC(F)(F)F	–	inactive
C[C@]12CC[C@H]3C(=CCc4cc(O)ccc43)[C@@H]1CCC2=O	–	inactive
CO[Si](C)(CCC(F)(F)C(F)(F)C(F)(F)C(F)(F)C(F)(F)C(F)(F)F)OC	–	inactive
OCC(O)CC(F)(F)C(F)(F)C(F)(F)C(F)(F)F (stereo not given)	–	inactive
CC(C)CCCC(C)CCO (stereo not given)	31.2 µM (active)	–
CC1=CC2C3C=CC(C3)C2C1C (stereo not given)	–	inactive
O=C1C=CC(=O)N1c1ccc(Cc2ccc(N3C(=O)C=CC3=O)cc2)cc1	7.11 µM (active)	–
NC(=O)C(F)(F)C(F)(F)C(F)(F)C(F)(F)C(F)(F)C(F)(F)C(F)(F)F	–	inactive
FC(F)(F)C(F)(F)C(F)(F)C(F)(F)C(F)(F)C(F)(F)C(F)(F)CCI	–	inactive
O=C(Cl)C(F)(F)C(F)(F)C(F)(F)C(F)(F)C(F)(F)C(F)(F)F	–	inactive
O=C(O)C(F)(F)OC(F)(F)C(F)(F)OC(F)(F)C(F)(F)OC(F)(F)F	–	inactive

Compound	AC50	outcome
OCC(O)CC(F)(F)C(F)(F)C(F)(F)C(F)(F)C(F)(F)C(F)(F)C(F)(F)C(F)(F)F (stereo not given)	–	inactive
NC(=O)C(F)(F)C(F)(F)C(F)(F)C(F)(F)C(N)=O	–	inactive
NCC(F)(F)C(F)(F)C(F)(F)C(F)(F)C(F)(F)C(F)(F)F	–	inactive
O=S(=O)(OCC(F)(F)F)C(F)(F)C(F)(F)C(F)(F)C(F)(F)F	–	inactive
CCN(CCO)S(=O)(=O)C(F)(F)C(F)(F)C(F)(F)C(F)(F)C(F)(F)C(F)(F)C(F)(F)C(F)(F)F	19.1 µM (active)	inactive
CCN(CC)c1ccc(N=Nc2ccccc2)cc1	11.3 µM (active)	–
Cc1cc(C)c(O)c(C(C)(C)C)c1	20 µM (active)	–
OCCCC(F)(F)C(F)(F)C(F)(F)C(F)(F)C(F)(F)C(F)(F)C(F)(F)C(F)(F)F	32.3 µM (active) and 24.1 µM (active)	–
OCC(F)(F)C(F)(F)C(F)(F)CO	–	inactive
NC(=O)C(F)(F)C(F)(F)C(F)(F)F	–	inactive
O=S(=O)(O)CCC(F)(F)C(F)(F)C(F)(F)C(F)(F)C(F)(F)C(F)(F)C(F)(F)C(F)(F)F	–	inactive
COC(F)(C(F)F)C(F)(F)F (stereo not given)	–	inactive
O=C(O)CCC(F)(F)C(F)(F)C(F)(F)C(F)(F)C(F)(F)C(F)(F)C(F)(F)F	–	inactive
C[Si](Cl)(Cl)CCC(F)(F)C(F)(F)C(F)(F)C(F)(F)C(F)(F)C(F)(F)F	–	inactive
CNS(=O)(=O)C(F)(F)C(F)(F)C(F)(F)C(F)(F)C(F)(F)C(F)(F)C(F)(F)C(F)(F)F	–	inactive
O=S(=O)(O)CCC(F)(F)C(F)(F)C(F)(F)C(F)(F)F	–	inactive
NC(O)(C(F)(F)F)C(F)(F)F	–	inactive
Brc1nc2ccccc2s1	–	inactive
CN(C(=O)C(F)(F)C(F)(F)C(F)(F)F)[Si](C)(C)C	–	inactive
